# How the values were obtained:
# Test in all cases: DAPPL (digital affinity profiling via proximity ligation, sequencing); 10 mM Tris-HCl pH 7.5, 50 mM NaCl, 1 mM DTT, 4% glycerol, room temperature, 30 min; GST-TFs on glutathione beads, 16-mer random dsDNA library, 0.1% formaldehyde crosslink after washing; high values mean tight binding
# Details in all cases: protein: recombinant; tags: N-terminal GST; dsDNA, one strand shown
# ELK1 = target: T1, ELK1 (Homo sapiens, UniProt P19419 1-428)
# T1 sequence: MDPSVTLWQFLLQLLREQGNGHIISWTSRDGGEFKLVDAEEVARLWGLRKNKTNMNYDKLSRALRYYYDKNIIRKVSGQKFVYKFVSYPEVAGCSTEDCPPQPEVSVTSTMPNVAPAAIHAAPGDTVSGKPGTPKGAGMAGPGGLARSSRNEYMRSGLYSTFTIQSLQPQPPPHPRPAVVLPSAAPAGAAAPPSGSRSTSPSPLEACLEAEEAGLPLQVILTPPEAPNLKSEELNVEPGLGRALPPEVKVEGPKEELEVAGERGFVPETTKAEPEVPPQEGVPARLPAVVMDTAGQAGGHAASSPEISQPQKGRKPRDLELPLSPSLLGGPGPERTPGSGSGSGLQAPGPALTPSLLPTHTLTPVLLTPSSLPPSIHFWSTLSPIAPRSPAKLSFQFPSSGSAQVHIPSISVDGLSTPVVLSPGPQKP
# Method in brief: (§1)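 GST fusions of human transcription factors were expressed in yeast and captured with glutathione beads. Once given DNA barcodes and pooled alongside a tag-only sample, they were incubated for 30 min at room temperature with 200 nmole of a random double-stranded 16-mer DNA library in Tris/NaCl/DTT/glycerol buffer, then washed, crosslinked (0.1% formaldehyde), proximity-ligated, PCR-amplified and sequenced on an Illumina NextSeq500. The binding signal of each hexamer is its read frequency for a factor divided by its frequency for the tag-only sample.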
# GABPA = target: T2, GABPA (Homo sapiens, UniProt Q06546 1-454)
# T2 sequence: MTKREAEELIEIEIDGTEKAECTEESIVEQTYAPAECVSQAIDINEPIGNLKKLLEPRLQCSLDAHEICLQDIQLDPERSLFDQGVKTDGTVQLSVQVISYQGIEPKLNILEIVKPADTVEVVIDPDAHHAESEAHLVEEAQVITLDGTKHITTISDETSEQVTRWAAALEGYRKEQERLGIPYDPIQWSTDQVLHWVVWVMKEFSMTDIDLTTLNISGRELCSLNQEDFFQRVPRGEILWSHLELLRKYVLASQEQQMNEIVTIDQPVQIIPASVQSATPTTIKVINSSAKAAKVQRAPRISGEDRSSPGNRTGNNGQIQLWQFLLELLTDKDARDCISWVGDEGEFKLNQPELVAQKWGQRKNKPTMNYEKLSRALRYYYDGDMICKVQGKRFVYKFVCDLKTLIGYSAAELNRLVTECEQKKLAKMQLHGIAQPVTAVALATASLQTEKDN
# Method in brief: as §1
# ERG = target: T3, ERG (Homo sapiens, UniProt P11308 1-479)
# T3 sequence: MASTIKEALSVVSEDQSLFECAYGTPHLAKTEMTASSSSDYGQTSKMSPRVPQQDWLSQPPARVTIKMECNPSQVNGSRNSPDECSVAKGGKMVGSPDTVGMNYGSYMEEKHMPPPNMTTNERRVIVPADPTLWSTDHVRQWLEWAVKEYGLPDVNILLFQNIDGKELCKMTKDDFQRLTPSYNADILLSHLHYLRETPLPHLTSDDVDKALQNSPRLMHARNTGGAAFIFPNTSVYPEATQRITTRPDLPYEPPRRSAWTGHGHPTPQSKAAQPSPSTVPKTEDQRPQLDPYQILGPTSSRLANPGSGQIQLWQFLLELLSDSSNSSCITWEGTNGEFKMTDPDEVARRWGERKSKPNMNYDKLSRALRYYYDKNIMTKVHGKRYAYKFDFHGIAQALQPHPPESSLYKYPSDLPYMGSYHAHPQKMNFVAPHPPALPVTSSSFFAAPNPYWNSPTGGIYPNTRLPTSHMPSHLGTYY
# Method in brief: as §1
# ELF1 = ELF1 (Homo sapiens, UniProt P32519 1-619)
# Method in brief: as §1
# EHF = target: T4, EHF (Homo sapiens, UniProt Q9NZC4 1-300)
# T4 sequence: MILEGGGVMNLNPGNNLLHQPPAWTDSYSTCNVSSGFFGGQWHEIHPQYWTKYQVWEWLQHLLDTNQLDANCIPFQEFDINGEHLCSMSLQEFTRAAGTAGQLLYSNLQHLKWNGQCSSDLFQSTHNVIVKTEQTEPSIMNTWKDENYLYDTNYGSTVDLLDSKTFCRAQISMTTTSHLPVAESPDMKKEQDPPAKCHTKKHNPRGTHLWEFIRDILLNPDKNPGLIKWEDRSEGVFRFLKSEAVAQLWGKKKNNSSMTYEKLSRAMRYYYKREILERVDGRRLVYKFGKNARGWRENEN
# Method in brief: as §1
# SPIB = SPIB (Homo sapiens, UniProt Q01892 1-262)
# Method in brief: as §1
# ELK3 = target: T5, ELK3 (Homo sapiens, UniProt P41970 1-407)
# T5 sequence: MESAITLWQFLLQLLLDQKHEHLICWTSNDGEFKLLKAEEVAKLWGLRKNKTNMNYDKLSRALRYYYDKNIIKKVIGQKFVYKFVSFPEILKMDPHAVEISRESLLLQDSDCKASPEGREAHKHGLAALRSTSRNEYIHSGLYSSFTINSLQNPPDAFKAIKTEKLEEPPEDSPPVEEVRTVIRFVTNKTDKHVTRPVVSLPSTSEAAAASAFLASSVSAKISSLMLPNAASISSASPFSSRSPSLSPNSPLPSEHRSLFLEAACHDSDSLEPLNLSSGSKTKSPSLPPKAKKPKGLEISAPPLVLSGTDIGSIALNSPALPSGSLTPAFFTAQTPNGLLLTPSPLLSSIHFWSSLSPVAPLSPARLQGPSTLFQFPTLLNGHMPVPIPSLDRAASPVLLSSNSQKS
# Method in brief: as §1
# FEV = target: T6, FEV (Homo sapiens, UniProt Q99581 1-238)
# T6 sequence: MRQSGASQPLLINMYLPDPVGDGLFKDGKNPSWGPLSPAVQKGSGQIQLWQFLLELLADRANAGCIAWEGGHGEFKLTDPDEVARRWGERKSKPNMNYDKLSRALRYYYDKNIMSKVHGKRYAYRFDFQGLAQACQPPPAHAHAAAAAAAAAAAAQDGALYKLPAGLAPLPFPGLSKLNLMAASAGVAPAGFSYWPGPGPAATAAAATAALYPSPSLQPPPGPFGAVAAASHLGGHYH
# Method in brief: as §1
# ETV5 = ETV5 (Homo sapiens, UniProt P41161 1-510)
# Method in brief: as §1
# ELF4 = ELF4 (Homo sapiens, UniProt Q99607 1-663)
# Method in brief: as §1
# Chain of ETV5 (P41161 whole entry): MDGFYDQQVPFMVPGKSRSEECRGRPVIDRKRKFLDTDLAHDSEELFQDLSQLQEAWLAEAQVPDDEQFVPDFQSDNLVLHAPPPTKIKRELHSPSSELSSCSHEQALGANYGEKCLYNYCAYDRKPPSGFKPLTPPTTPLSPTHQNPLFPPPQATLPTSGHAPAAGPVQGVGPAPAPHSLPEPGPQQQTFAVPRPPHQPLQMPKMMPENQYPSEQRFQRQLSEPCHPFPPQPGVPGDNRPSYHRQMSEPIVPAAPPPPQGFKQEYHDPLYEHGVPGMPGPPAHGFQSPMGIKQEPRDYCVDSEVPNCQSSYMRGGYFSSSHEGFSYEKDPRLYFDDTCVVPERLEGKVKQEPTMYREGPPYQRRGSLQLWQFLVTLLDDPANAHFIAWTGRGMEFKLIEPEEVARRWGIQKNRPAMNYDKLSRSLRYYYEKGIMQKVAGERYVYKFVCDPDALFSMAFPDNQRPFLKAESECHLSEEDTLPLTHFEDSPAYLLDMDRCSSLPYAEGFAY
# Chain of SPIB (Q01892 whole entry): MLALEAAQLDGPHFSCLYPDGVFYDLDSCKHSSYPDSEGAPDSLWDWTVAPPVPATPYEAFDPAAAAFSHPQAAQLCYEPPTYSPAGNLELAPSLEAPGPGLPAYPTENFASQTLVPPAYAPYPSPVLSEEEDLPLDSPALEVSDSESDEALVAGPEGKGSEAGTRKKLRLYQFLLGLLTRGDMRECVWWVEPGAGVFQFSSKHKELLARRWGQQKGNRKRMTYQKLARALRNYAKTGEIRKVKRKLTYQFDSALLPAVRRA
# Chain of ELF4 (Q99607 whole entry): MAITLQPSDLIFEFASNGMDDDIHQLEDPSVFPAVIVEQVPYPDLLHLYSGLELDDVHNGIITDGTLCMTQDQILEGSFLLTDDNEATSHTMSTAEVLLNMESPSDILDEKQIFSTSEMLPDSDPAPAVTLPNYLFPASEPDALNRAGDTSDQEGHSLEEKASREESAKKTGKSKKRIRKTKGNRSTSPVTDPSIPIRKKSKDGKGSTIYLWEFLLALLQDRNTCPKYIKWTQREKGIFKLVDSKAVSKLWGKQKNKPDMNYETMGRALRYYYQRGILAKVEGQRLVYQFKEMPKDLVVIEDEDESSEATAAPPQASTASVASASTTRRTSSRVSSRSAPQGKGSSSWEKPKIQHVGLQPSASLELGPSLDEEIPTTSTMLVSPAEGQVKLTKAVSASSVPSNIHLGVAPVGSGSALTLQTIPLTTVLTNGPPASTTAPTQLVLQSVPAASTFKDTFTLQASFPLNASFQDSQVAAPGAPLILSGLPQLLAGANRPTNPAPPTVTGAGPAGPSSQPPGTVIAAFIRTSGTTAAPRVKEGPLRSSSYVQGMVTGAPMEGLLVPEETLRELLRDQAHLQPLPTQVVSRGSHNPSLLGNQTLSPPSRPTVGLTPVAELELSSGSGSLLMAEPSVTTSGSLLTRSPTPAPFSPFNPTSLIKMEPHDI
# Chain of ELF1 (P32519 whole entry): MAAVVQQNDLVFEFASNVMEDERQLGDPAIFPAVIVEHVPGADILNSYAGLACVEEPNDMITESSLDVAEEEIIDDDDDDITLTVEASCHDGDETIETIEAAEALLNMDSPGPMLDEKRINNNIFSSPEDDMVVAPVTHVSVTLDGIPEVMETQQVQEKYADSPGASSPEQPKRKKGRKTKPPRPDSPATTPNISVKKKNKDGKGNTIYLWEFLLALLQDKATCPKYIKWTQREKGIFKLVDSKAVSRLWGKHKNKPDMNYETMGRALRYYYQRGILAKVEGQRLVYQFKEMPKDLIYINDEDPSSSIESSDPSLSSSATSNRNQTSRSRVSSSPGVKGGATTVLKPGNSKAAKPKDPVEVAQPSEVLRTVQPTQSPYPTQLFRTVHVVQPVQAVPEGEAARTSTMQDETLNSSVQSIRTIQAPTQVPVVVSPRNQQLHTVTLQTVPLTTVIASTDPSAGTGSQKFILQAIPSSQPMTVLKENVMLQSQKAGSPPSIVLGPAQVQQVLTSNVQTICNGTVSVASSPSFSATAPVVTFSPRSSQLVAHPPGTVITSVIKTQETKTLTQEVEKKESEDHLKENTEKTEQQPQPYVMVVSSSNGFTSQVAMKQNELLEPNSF
sequence,measurement,setting,value
GGCTAC,binding signal,ELK1,"1.12 fold enrichment (6-mer frequency, TF over GST control)"
same,binding signal,GABPA,"1.18 fold enrichment (6-mer frequency, TF over GST control)"
same,binding signal,ERG,"1.09 fold enrichment (6-mer frequency, TF over GST control)"
same,binding signal,ELF1,"1.26 fold enrichment (6-mer frequency, TF over GST control)"
same,binding signal,EHF,"1.07 fold enrichment (6-mer frequency, TF over GST control)"
same,binding signal,SPIB,"1.16 fold enrichment (6-mer frequency, TF over GST control)"
same,binding signal,ELK3,"1.19 fold enrichment (6-mer frequency, TF over GST control)"
same,binding signal,FEV,"1.1 fold enrichment (6-mer frequency, TF over GST control)"
same,binding signal,ETV5,"1.22 fold enrichment (6-mer frequency, TF over GST control)"
same,binding signal,ELF4,"1.17 fold enrichment (6-mer frequency, TF over GST control)"
